According to PubChem BioAssay (NCI):
Compounds without any hit were thinned out: in the full panel of roughly 83,000, 20% have a hit.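 Cell lines were cultured in 96-well plates, exposed to a single compound concentration, and assessed for percent growth 48 hours later.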 Unmarked numbers belong to inactive results. Active and inactive are the calls of the source. How the source made its calls: active means growth percent below 10; inactive means the rest.

Test system: SW-620 colon
Test: NCI-60 one-dose screen, 48 h (100 = growth as untreated, 0 = no growth, -100 = all killed)
Settings: 10 µM unless noted

Row | SMILES | growth
1 | CO/C=C/C(=O)c1cc2cnc3c(=N)cc(NC(=O)C(C)C)c([nH]1)c23 | -47.8% (active)
2 | Cc1cc2c(-c3nc4ccccn4c3Nc3cccc4ccccc34)c(O)c(O)cc2c(O)c1-c1c(C)cc2c(-c3nc4ccccn4c3Nc3cccc4ccccc34)c(O)c(O)cc2c1O | 23.9%
3 | Cc1cc(N2CCOCC2)nc(N(CCNc2ccnc3cc(Cl)ccc23)Cc2cccs2)n1 | 19.5%
4 | CCCCCCCC(=O)SCC/C=C/[C@@H]1CC(=O)NCc2cc(ccn2)C2=N[C@@](C)(CS2)C(=O)N[C@@H](C(C)C)C(=O)O1 | -1.73% (active)
5 | Cc1sc2c(c1C)c(=O)nc1c(-c3nc4ccccc4s3)n[nH]n12 | 104%
6 | CC(C)(C)CC(C)(C)Nc1c(-c2c(O)c3ccccc3oc2=O)nc2c(Cl)cc(C(F)(F)F)cn12 | 102%
7 | CCOc1cccc(/C=N/NC(=O)c2ccccc2Nc2ccnc(C(F)(F)F)c2)c1O | 32.3%
8 | Cc1cc2c(-c3nc4ccccn4c3NC3CCCCC3)c(O)c(O)cc2c(O)c1-c1c(C)cc2c(-c3nc4ccccn4c3NC3CCCCC3)c(O)c(O)cc2c1O | 28.9%
9 | C=CCC(=O)N[C@H](/C=C/C(=O)O)Cc1ccc(-c2cc(Cl)cc(Cl)c2)cc1 | 104%
10 | CN1CCN(c2nc(NCCNc3ccnc4cc(Cl)ccc34)c3ccccc3n2)CC1 | 26.5%
11 | C[C@@H](C[C@H](CCO)c1cc(C(F)(F)F)cc(C(F)(F)F)c1)c1ccc2ccccc2c1 | 88.7%
12 | C=C1C(=O)O[C@H]2[C@H]1CC/C(Cn1cc(-c3cc(C)c(C)cc3C)nn1)=C\CC[C@@]1(C)O[C@@H]21 | -79.2% (active)
13 | COc1ccc2c(CCCc3ccc(Cl)cc3Cl)c3[n+](cc2c1OC)CCc1cc2c(cc1-3)OCO2 | 4.21% (active)
14 | CCN1CCN(c2cc(C)nc(N(CCCNc3ccnc4cc(Cl)ccc34)Cc3ccc4c(c3)OCO4)n2)CC1 | -3.47% (active)
15 | O=C1CC(c2ccc(Cl)cc2)c2ncn(-c3cccc(Cl)c3)c2N1 (centres undefined) | 26%
16 | Cc1ccccc1Nc1nc2nonc2nc1Nc1cccc(C)c1C | 77%
17 | Fc1ccc(NCc2cn(-c3ccccc3)nc2-c2ccc(OCc3ccccc3)cc2)cc1Cl | 108%
18 | CCCCCCCC(=O)SCC/C=C/[C@@H]1CC(=O)NCc2cccc(n2)C2=N[C@@](C)(CS2)C(=O)N[C@@H](C(C)C)C(=O)O1 | 3.63% (active)
19 | COC(=O)C1CCc2sc3ncnc(Nc4cn[nH]c4C(=O)Nc4ccc(CN5CCN(C)CC5)cc4)c3c21 (centres undefined) | -10.9% (active)
20 | C=CC(=O)N(C)[C@H]1C[C@H]2OC(C)(C1OC)n1c3ccccc3c3c4c(c5c6ccccc6n2c5c31)C(=O)NC4 (some centres undefined) | 10.3%

Row | SMILES | growth
21 | Cc1cc(N(CCNc2ccnc3cc(Cl)ccc23)Cc2ccc3c(c2)OCO3)nc(N2CCN(C)CC2)n1 | 2.88% (active)
22 | CN1CCN(CCCOc2cccc3nc(Nc4ccc(Cl)c(C(F)(F)F)c4)ccc23)CC1 | -54.8% (active)
23 | Nc1c2c(c(O)c3c1=C(CO)C=N3)=NCCS2 | -76% (active)
24 | Cc1cc(O)c2c(c1)C1OC(=O)CCCCCN1C1=C2C(=O)c2cccc(OC3CC(O)C(O)C(C)O3)c2C1=O (centres undefined) | 99.9%
25 | CC1(C=O)NC(=O)NC1=O (centres undefined) | 101%
26 | COc1ccc(Nc2ncccc2NC(=O)c2cn(Cc3cccc(Oc4ccccc4)c3)nn2)cc1 | 106%
27 | OCCNC(=S)Nc1ccc(-c2nc(N3C[C@H]4CC[C@@H](C3)O4)c3cccn3n2)cc1 | 11.6%
28 | O=C(c1ccccc1)C(c1ccccc1)N1CCOCC1 (centres undefined) | 103%
29 | NN1C(=O)CSC1=S | 111%
30 | CC12O[C@H](C[C@@H](OC(=O)CCC(=O)O)[C@H]1O)n1c3ccccc3c3c4c(c5c6ccccc6n2c5c31)C(=O)NC4=O | 36.2%
31 | C=C1[C@@H](O)C[C@H]2C(C)(C)C[C@H](Cl)C[C@]2(C)[C@H]1C[C@H](O)[C@H]1CC(=O)NC1=O | -1.83% (active)
32 | COC(=O)[C@H](Cc1ccccc1)NC(=O)[C@@H](OC)[C@@H]1Cc2cc3cc(OC4CC(OC5CC(O)C(O)C(C)O5)C(O)C(C)O4)c(C)c(O)c3c(O)c2C(=O)[C@H]1OC1CC(OC2CC(OC3CC(C)(O)C(O)C(C)O3)C(O)C(C)O2)C(O)C(C)O1 (some centres undefined) | 6.79% (active)
33 | CCOC(=O)C1=C(C)N=C2Sc3cccc(OC)c3N2[C@H]1c1ccccn1 | 102%
34 | CNC(=O)c1cc(Oc2cccc3nc(Nc4ccc(Oc5ccccc5)cc4)ccc23)ccn1 | 87.8%
35 | COc1ccc(-c2nc(N)ncc2Oc2ccccc2OC)c(O)c1 | 20.6%
36 | CSc1nc2ncncc2[nH]1 | 106%
37 | Nc1c2c(c(O)c3c1=C(CO)C=N3)=NCCS2=O (centres undefined) | -18% (active)
38 | CC(C)=CCc1cc2c(cc1O)C1=C(C(=O)C3=C(NCCS3(=O)=O)C1=O)C(C=C(C)C)O2 (centres undefined) | 6.34% (active)
39 | CC/C=C\C[C@H]1C/C=C2/C(=O)C=C[C@@H]2C/C=C\CCCC(=O)O1 | -51% (active)
